Measurements reported in PubChem BioAssay AID504910 (Southern Research Specialized Biocontainment Screening …, 2011).
Results with a measured potency or affinity are listed apart. Calls of active or inactive are those of the source. The rule behind the calls is not given here.

Experiment: HepG2 cell cytotoxicity, cytotoxicity control, set 4 (AID 504910)

Row | SMILES | outcome
1 | COc1ccc(NC(=O)CSc2nc3ccccc3c(=O)[nH]2)cc1 | inactive
2 | NNC(=O)c1ccncc1 | inactive
3 | CCSc1nc(C)c(C)c(=O)[nH]1 | inactive
4 | CC(Sc1nc2ccccc2c(=O)[nH]1)C(=O)NC1CCCCC1 (stereo not given) | inactive
5 | Cc1cc(Br)ccc1NC(=O)c1cnc(N2CCN(c3ccccn3)CC2)c2ccccc12 | inactive
6 | Nc1cc(=O)[nH]c(SCC(=O)NC2CCCCC2)n1 | inactive
7 | Cc1cnc(SCC(=O)NC2CCCCC2)[nH]c1=O | inactive
8 | CC1CCN(C(=O)CSc2nc3ccccc3c(=O)[nH]2)CC1 | inactive
9 | CCOC(=O)CSc1nc(C)c(C)c(=O)[nH]1 | inactive
10 | O=C(CSc1nc2c(c(=O)[nH]1)CCCC2)NC1CCCCC1 | inactive
11 | COC(=O)C(Nc1nc(SCC(=O)NC2CCCCC2)nc2ccccc12)c1ccccc1 (stereo not given) | inactive
12 | CO[C@H]1/C=C/O[C@@]2(C)Oc3c(C)c(O)c4c(O)c(c(C=NN5CCN(C)CC5)c(O)c4c3C2=O)NC(=O)/C(C)=C\C=C\[C@H](C)[C@H](O)[C@@H](C)[C@@H](O)[C@@H](C)[C@H](OC(C)=O)[C@@H]1C | inactive
13 | CCCc1cc(C(N)=S)ccn1 | inactive
14 | Cc1cc(C)n2nc(N)c(N=Nc3ccccc3)c2n1 | inactive
15 | NC(=O)CSc1nc2ccccc2c(=O)[nH]1 | inactive
16 | Cc1nc(SCC(=O)NC2CCCC2)[nH]c(=O)c1C | inactive
17 | Cc1ccc(NC(=O)COC(=O)CCc2c[nH]c3ccccc23)cc1[N+](=O)[O-] | inactive
18 | CCSc1nc2ccccc2c(=O)[nH]1 | inactive
19 | CC1CCN(C(=O)C2CCN(c3nnc(-n4cccc4)s3)CC2)CC1 | inactive
20 | O=C(CSc1ccccn1)NC1CCCCC1 | inactive
21 | COc1c(N2CCNC(C)C2)c(F)cc2c(=O)c(C(=O)O)cn(C3CC3)c12 (stereo not given) | inactive
22 | O=C(CSc1nc2ccccc2c(=O)[nH]1)NC1CCCC1 | inactive
23 | NC[C@H]1O[C@H](O[C@H]2[C@H](O)[C@@H](O[C@H]3O[C@H](CO)[C@@H](O)[C@H](N)[C@H]3O)[C@H](N)C[C@@H]2N)[C@H](O)[C@@H](O)[C@@H]1O | inactive
24 | Cc1nc(SCC(=O)N(C)c2ccccc2)[nH]c(=O)c1C | inactive
25 | Cc1cc(=O)[nH]c(=S)[nH]1 | inactive
26 | Cc1nc(SCC(=O)NCCC(C)C)[nH]c(=O)c1C | inactive
27 | CCC(Sc1nc2c(c(=O)[nH]1)CCC2)C(=O)Nc1cccc(OC)c1 (stereo not given) | inactive
28 | CC(C)CCNC(=O)CSc1nc2c(c(=O)[nH]1)CCC2 | inactive
29 | CCOC1OC(=O)C(Cl)=C1Nc1ccccc1C (stereo not given) | inactive
30 | Cc1[nH]c(=S)[nH]c(=O)c1C | inactive
